Screens deposited in PubChem by National Center for Advancing Translational Sciences (NCATS).
IL1B secr inh – qHTS for Inhibitors of Inflammasome Signaling: IL-1-beta AlphaLISA Primary Screen. activity change, % at 57.5 µM. 360,000 tested, 4.7% active. THP-1 LPS/ATP IL-1B secretion, AlphaLISA, 16 h; hits give low values; in the data active means activity change below about -50%; inconclusive means mostly about -30% to -49%
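Secreted IL-1B measured by AlphaLISA bead assay after 16 h compound exposure of THP-1 cells; compounds (final up to 57.5 uM) added 1 h before LPS (250 ng/mL) and ATP (1.25 mM) stimulation; lower signal means less secretion.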
HT1080 IDH1KD tx – qHTS for induction of synthetic lethality in tumor cells producing 2HG: qHTS for the HT-1080-IDH1KD cell line; HT-1080 IDH1 knockdown viability, ATP luminescence, 48 h; Potency, µM (doses to about 46.1 µM), without a hit: at the highest dose activity, negative = toxicity, most hits filed as cytotoxic; 360,000 tested, 2% active;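 further: potency means the concentration at half of the fitted maximal effect; 0% = DMSO wells and -100% = cell-free medium wells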
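After a 2 h attachment period, IDH1KD HT-1080 cells took pin-transferred compound for 48 h at 37 °C; ATP-based luminescence after 10 min room-temperature reagent incubation reported viability.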
TDP1 cell CPT – qHTS for Inhibitors of human tyrosyl-DNA phosphodiesterase 1 (TDP1): qHTS in cells in presence of CPT; chicken DT40 Tdp1-/-;hTDP1 cells + 20 nM CPT, ATP luminescence, 48 h; Potency, µM (doses to about 46.2 µM), inactives show top-dose activity change, negative = growth inhibition, actives largely listed as inhibitors; 420,000 tested, 12% active; AID 686979, 2013; further: potency means the concentration at half of the fitted maximal effect; nearly all actives have a fitted effect of over 55% in size
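Chicken DT40 Tdp1-/- cells complemented with human TDP1, 400 cells/well, exposed to compounds plus 20 nM camptothecin for at least 48 h at 37 C; viability read as ATP content by CellTiter-Glo luminescence.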
DT40 TDP1 no CPT – qHTS for Inhibitors of human tyrosyl-DNA phosphodiesterase 1 (TDP1): qHTS in cells in absence of CPT; AID 686978, 2013; Potency, µM (doses to about 46.2 µM), inactives show at the top dose activity change, negative = growth inhibition, hits mostly inhibitors; DT40 Tdp1-/- hTDP1 cells, no CPT, ATP luminescence, 48 h; 420,000 tested, 15% active; further: potency means the concentration at half of the fitted maximal effect; nearly all actives have a fitted effect of over 55% in size
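Growth of hTDP1-complemented DT40 Tdp1-knockout cells is measured by ATP luminescence after at least 48 hr compound exposure at 37 °C, with DMSO substituting for the 20 nM CPT used in the parallel screen.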
HT1080-NT tox – qHTS for induction of synthetic lethality in tumor cells producing 2HG: qHTS for the HT-1080-NT fibrosarcoma cell line | Potency, µM (top dose mostly 46.1 µM), for inactives: at the highest dose activity, negative = less viability, most hits filed as cytotoxic | 360,000 tested, 1.6% active | HT-1080-NT fibrosarcoma viability, CellTiter-Glo ATP luminescence, 48 h;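 further: NT is the 2HG producing partner of a matched IDH1 knockdown line; potency means the concentration at half of the fitted maximal effect; 0% = DMSO-treated cells and -100% = media-only wells without cells; nearly all actives have a fitted effect of over 55% in size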
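Compounds were tested in concentration-response format on HT-1080-NT cells for 48 hours at 37 degrees C. Cell viability came from CellTiter-Glo luminescence; curves were classified by r2, response magnitude and activity.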
uPA surface inh – qHTS for Inhibitors of Cell Surface uPA Generation; 330,000 tested, 0.31% active; AID 540303, 2011; cell surface uPA generation assay, qHTS; Potency, µM (titrated, usually from 38.3 µM), for the others: at the highest dose activity change, negative = inhibition, most hits filed as inhibitors; active means well fitted inhibition curve with a large enough effect; inconclusive means small, poorly fitted or top-dose-only effect; inactive means no such curve, though single readings can be large or run the other way; tested in mouse RAW 264.7 cells; further: potency means the concentration at half of the fitted maximal effect; nearly all actives have a fitted effect of over 55% in size
* hit, by the source's call; ? = inconclusive; . = no result given. Hits are enriched below; roughly 19% of the tested compounds scored in any of these assays. Unless noted, the call rests on the fitted dose curve; in most records, active means well fitted curve in the direction sought with a large enough effect; inconclusive means small, poorly fitted or top-dose-only effect, or another doubt; inactive means no such curve, though single readings can be large; an effect the other way counts as inactive or inconclusive. Unless noted, on the % scale 0 is the no-effect control and ±100 the full control effect.

SMILES | IL1B secr inh | HT1080 IDH1KD tx | TDP1 cell CPT | DT40 TDP1 no CPT | HT1080-NT tox | uPA surface inh
COc1ccc(-n2nnnc2C(c2cccs2)N2CCC3(CC2)C(=O)NCN3c2ccccc2)cc1 (stereo not given) | -56.6* | ? | ? | 16.4µM* | ? | .
NCC(CC(=O)O)c1ccc(Cl)s1 (stereo not given) | . | . | 11.2% | -1.2% | . | .
NC(=O)c1c(Br)n(C2OC(CO)C(O)C2O)c2ncnc(N)c12 (stereo not given) | -75.7* | 7.31µM* | 2.06µM* | 1.84µM* | ? | -15.5%
O=c1c2ccccc2nc(Cc2ccccc2)n1-c1cccc(O)c1 | -20.3 | -10.0% | 14.6µM* | 20.6µM* | -11.1% | 3.4%
c1ccc(CCNCc2cccs2)cc1 | 0.0 | -8.7% | -15.0% | -3.0% | -14.1% | 2.1%
Cc1c(OC(=O)N(C)C)ccc2c1O/C(=C\c1ccco1)C2=O | -21.4 | 14.2% | ? | ? | 11.2% | 4.1%
CCN1/C(=C/C=C/C2=[N+](CC)c3ccccc3C2(C)C)C(C)(C)c2ccccc21 | -104.6* | 10.3µM* | 0.146µM* | 0.13µM* | 9.2µM* | .
C[C@]12CCC(=O)C=C1CCc1ccc(O)cc12 | . | . | -4.7% | -18.9% | . | .
COc1ccccc1N1CCN(Cc2ccc(Br)s2)CC1 | ? | -15.8% | ? | -26.7% | -11.5% | -5.6%
Cc1ccc(C(=O)Nc2ncc([N+](=O)[O-])s2)cc1 | -66.9* | 23.1µM* | 23.1µM* | 18.4µM* | 18.4µM* | ?
C1=NCCCN2CCCCC12 (stereo not given) | 1.7 | 3.9% | -4.5% | -3.6% | 4.4% | .
O=c1c2ccccc2nc(-c2ccccc2F)n1-c1ccccc1 | 20.9 | -11.6% | ? | 7.31µM* | 3.7% | 3.7%
O=c1c2ccccc2nc(SCc2nc3ccccc3s2)n1Cc1ccco1 | 17.1 | ? | 13µM* | 18.4µM* | -7.0% | 7.0%
O=P(Nc1cccnc1)(Oc1ccccc1Cl)Oc1ccccc1Cl | -1.1 | 1.1% | -1.3% | 0.0% | -7.6% | 11.3%
CCOC(=O)[C@]12Cc3c(cc(OC)c(OC)c3OC)[C@H]1N(C1CCCCC1)C(=O)c1ccccc12 | -112.7* | 2.91µM* | 2.91µM* | 3.66µM* | 3.26µM* | .
COc1ccc(C2=C(C(C)=O)Sc3nnc(-c4ccc(C)cc4)n3N2C(C)=O)cc1OC | . | . | 2.91µM* | 4.61µM* | . | .
c1ccc(CNC2CCCCCCC2)cc1 (tested in a mixture with another compound) | -73.7* | -7.4% | -26.9% | ? | -7.1% | -9.7%
CC(=O)N1CCN(c2ccc(N=Cc3c(O)n(Cc4ccccc4)c(=O)[nH]c3=O)cc2)CC1 | -22.0 | 14.1% | ? | ? | 15.7% | -9.6%
C=C(C)[C@@H]1CC[C@]2(C(=O)O)CC[C@]3(C)[C@H](CC[C@@H]4[C@@]5(C)CC[C@H](O)C(C)(C)[C@@H]5CC[C@]43C)[C@@H]12 | 60.1 | 2.4% | 5.8µM* | 3.66µM* | 19.3% | -3.1%
O=C(c1ccco1)N1CCC[C@@]2(CCN(Cc3ccncc3)C2)C1 | . | . | -8.5% | -12.8% | . | .
CC(=O)O[C@H]1C[C@@H]2OC3C=C(C)CCC3(C)[C@@]1(C)[C@@]21CO1 (stereo not given in full) | -100.0* | . | 0.581µM* | 1.03µM* | ? | -10.0%
C=C1C(=O)[C@@]23C[C@H]4[C@@H]5[C@@]6(C)CCC[C@@]57[C@@H]2[C@@H](O)[C@@H]1C[C@H]3[C@H]7N4C6 | -108.4* | ? | 4.61µM* | 4.11µM* | ? | ?
COc1ccc(NC2=NC(C)(C)CS2)cc1 | -54.5* | -2.8% | -3.7% | 14.9% | 24.8% | 0.2%
CCCCn1nc(C)c(C(=O)O)c1Cl | -1.4 | -4.9% | 5.4% | -7.5% | 2.5% | 13.9%
O=C(c1ccco1)N1CCC2(CC1)CN(Cc1ccncc1)C2 | . | . | 3.7% | -2.5% | . | .
SMILES | IL1B secr inh | HT1080 IDH1KD tx | TDP1 cell CPT | DT40 TDP1 no CPT | HT1080-NT tox | uPA surface inh
Cc1cc(NC(=O)CSc2nc3c(c(=O)n2-c2ccc(Cl)cc2)SCC3)no1 | -7.7 | -29.8% | 0.5% | -12.8% | ? | 7.5%
Oc1c(Br)c(Br)c(Br)c(Br)c1Br | 12.7 | ? | ? | ? | 25.9µM* | 11.8%
CC(=O)Nc1nnc(CCN(CCc2nnc(NC(C)=O)s2)[N+](=O)[O-])s1 | -3.2 | 14.6% | -5.6% | -16.5% | 21.4% | 0.5%
CCOP(=O)(OCC)C(NC(=O)Nc1ccc(Cl)c(Cl)c1)c1ccccc1 (stereo not given) | -3.2 | ? | ? | 16.4µM* | ? | 1.8%
CCOC(=O)c1ccc(CNCc2ccc(Br)cc2)cc1 | -3.4 | -3.3% | ? | ? | -9.9% | 0.5%
CCOC(=O)NC(C)(C)Cc1ccc(Cl)cc1 | . | . | 4.9% | ? | . | .
CC1N=C(c2ccccc2)c2cc(Br)ccc2NC1=O (stereo not given) | 18.1 | 1.6% | ? | 18.4µM* | 3.5% | 3.9%
COC(=O)c1cn(C(=O)c2cccc3ccccc23)c2ccccc12 | 71.0 | 13µM* | 8.2µM* | 9.2µM* | 11.6µM* | ?
